Screening results: PubChem, Sanford-Burnham Center for Chemical Genomics
PTK2B oligo ant: blocks oligomerization of human Pyk2 in cells. Q293 cells, Pyk2 FERM NanoBiT luminescence; hits give low values. AID 1347419. z-score (the deposit names both 25 µM and 10 µM). Q14289. 0.83% of 99,000 active;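 active = Z-score of -3 or lower, scaled per plate to the spread of control and sample wells; inactive = z-score above -3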;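 note: negative z-score means lost luminescence so less FERM oligomerization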
CYP2C9 inhib: human CYP2C9 inhibition | P11712 | 20% of 96,000 active | CYP2C9 Supersomes, luciferin-H conversion, luminescence | inhibition, % at 5 µM;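 active = blocking of liver enzyme CYP2C9 beyond about 50% at 5 µM, limit read from the data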
CYP2C19 inh: human CYP2C19 inhibition; CYP2C19 Supersomes, luciferin-H EGE luminescence, 30 min; 21% of 96,000 active; inhibition, % at 5 µM;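 active = CYP2C19 inhibition above a set limit at 5 µM in the primary screen, cut at about 50% in these data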;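 note: plate controls were negative control wells for no effect and 2.5 mM tranylcypromine positive control for full effect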
Target sequence (P33261 whole entry, looked up): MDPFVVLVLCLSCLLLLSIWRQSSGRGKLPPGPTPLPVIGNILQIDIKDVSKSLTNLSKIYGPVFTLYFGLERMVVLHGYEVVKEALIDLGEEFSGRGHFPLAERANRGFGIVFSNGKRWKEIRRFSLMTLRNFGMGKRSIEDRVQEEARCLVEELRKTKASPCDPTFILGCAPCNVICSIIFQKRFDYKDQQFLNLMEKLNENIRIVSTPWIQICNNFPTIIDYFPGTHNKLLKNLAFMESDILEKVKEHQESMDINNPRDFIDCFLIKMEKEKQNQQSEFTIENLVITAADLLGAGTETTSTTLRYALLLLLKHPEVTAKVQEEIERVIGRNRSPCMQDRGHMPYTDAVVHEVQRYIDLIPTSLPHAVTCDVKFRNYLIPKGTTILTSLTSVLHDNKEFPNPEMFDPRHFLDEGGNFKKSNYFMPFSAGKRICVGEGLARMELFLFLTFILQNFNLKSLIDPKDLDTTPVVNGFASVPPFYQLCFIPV
CYP2C19 activ: cytochrome P450 2C19 (human) activation; P33261; recombinant CYP2C19, luciferin-H EGE luminescence; hits give high values; 0 = fully inhibited enzyme, 1 = untreated enzyme; activation factor at 5 µM; 96,000 tested, under 10 active; AID 1025;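 active = activation factor of at least 2 at 5 µM in the primary screen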;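 note: 0 = wells with 2.5 mM tranylcypromine and 1 = vehicle-only wells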
CYP2C9 activ: activators of human CYP2C9. P11712. recombinant CYP2C9, luciferin-H conversion, luminescence; hits give high values; factor 1 = untreated enzyme, 0 = blocked. activation factor at 5 µM. 1.4% of 96,000 active. AID 1024;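 active = activation factor of 2 or more for CYP2C9 at a 5 µM dose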;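 note: 0 = sulfaphenazole-blocked wells and 1 = vehicle-only wells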
* = called active by the depositor; nt = not tested or not shown. The list is not random: actives were taken first. Their share in the collection is about 28%.

SMILES | PTK2B oligo ant | CYP2C9 inhib | CYP2C19 inh | CYP2C19 activ | CYP2C9 activ
O=C(COc1ccc(Cl)cc1)N1CCN(c2ncccn2)CC1 | 0.85 | 53.6* | 66.6* | 0.3 | 0.5
Cc1cc(C)n(CNc2nc(C(F)(F)F)cs2)n1 | 1.98 | 0.6 | 16.7 | 0.8 | 1
Cc1ccc(C(=O)Nc2cccnc2)cc1S(=O)(=O)N1CCOCC1 | 0.9 | 36.2 | 46.6 | 0.5 | 0.6
CCSc1nnc(-c2ccc(Cl)cc2Cl)o1 | 0.85 | -0.3 | 23.1 | 0.8 | 1
CNC(=O)CC(C(=O)O)c1ccc(OCC(C)C)cc1 (stereo unspecified) | 0.36 | -12.7 | -13.6 | 1.1 | 1.1
Cc1ccc2oc(=O)n(CC(=O)OC(C)C)c2c1 | 0.17 | nt | nt | nt | nt
CCN(CC)S(=O)(=O)c1ccc(-c2nnc(SCC(=O)Nc3nnc(C)s3)n2CC)cc1 | 0.86 | 9.5 | 0.2 | 1 | 0.9
CCCNC(=O)c1cnc(Sc2ncc(C(F)(F)F)cc2Cl)n1C | 1.4 | 70.9* | 23.8 | 0.8 | 0.3
CC(=O)NC1CC2CCCC(C1)N2S(=O)(=O)c1ccccc1 (stereo unspecified) | 0.17 | -42.9 | 50.3* | 0.5 | 1.4
O=C(Cc1cccs1)NCc1ccccc1 | 0.1 | 3.4 | 41.1 | 0.6 | 1
O=C(NCC1CCCO1)c1ccc2c(c1)N(Cc1ccccc1)C(=O)CS2=O (stereo unspecified) | nt | 27.8 | 18.2 | 0.8 | 0.7
CC(C)(C)NC(=O)Cn1c(SCC(=O)NCc2cccs2)nc2ccccc21 | 1.66 | 34.8 | 32.4 | 0.7 | 0.7
COc1ccccc1C(=O)NNC1=C(C(=O)C(F)(F)F)CCC1 | -0.92 | 21.1 | 5.9 | 0.9 | 0.8
CCOC(=O)c1ccc(NC(=O)CSc2nnnn2CCCO)cc1 | -0.45 | 43.7 | 57.6* | 0.4 | 0.6
COCCn1c(SCC(=O)NCC2CCCO2)nc2c(c1=O)SC(C)C2 (stereo unspecified) | nt | -2.0 | -3.5 | 1 | 1
COc1cc(SC)ccc1C(=O)NCc1ccc(C)cc1 | -1.63 | -17.1 | 90.7* | 0.1 | 1.2
Cc1cc(NC(=O)CSc2nc3ccccc3c(=O)n2-c2ccccc2)no1 | 0.17 | 30.0 | 9.0 | 0.9 | 0.7
C=CCn1c(NC(=O)c2ccco2)c(S(=O)(=O)c2ccccc2)c2nc3ccccc3nc21 | nt | 66.2* | 21.2 | 0.8 | 0.3
O=C1c2ccccc2C(=O)N1CCc1nc2ccccc2c(=O)n1Cc1ccco1 | -0.4 | 80.2* | 93.1* | 0.1 | 0.2
Cc1cc(C(=O)OCc2nc3ccccc3s2)c(C)o1 | 0.61 | 5.6 | 28.9 | 0.7 | 0.9
CCOC(=O)c1[nH]c(C(=O)O)c(CCN(CC)CC)c1C | -0.02 | 7.2 | -1.8 | 1 | 0.9
CCN(C(C)=O)c1nnc(CSc2nc3ccccc3s2)s1 | -0.61 | 1.6 | 88.4* | 0.1 | 1
COc1cccc(N(C(=O)c2ccco2)C(C(=O)NC2CCCC2)c2cccnc2)c1 (stereo unspecified) | -0.85 | 65.0* | 66.7* | 0.3 | 0.3
O=C(CCSc1nnc(-c2ccncc2)o1)Nc1cccc2ccccc12 | -0.22 | nt | nt | nt | nt
Cc1ccc(-c2cc(C(=O)Nc3cc(C)on3)c3ccccc3n2)c(C)c1 | nt | 77.4* | 33.8 | 0.7 | 0.2
SMILES | PTK2B oligo ant | CYP2C9 inhib | CYP2C19 inh | CYP2C19 activ | CYP2C9 activ
Cc1ccccc1NC(=O)C1CCC(C)(C(=O)O)C1(C)C (stereo unspecified) | 0.55 | -19.7 | -23.2 | 1.2 | 1.2
O=C(NCCOc1cccc(Cl)c1Cl)c1cc(-n2cnnc2)ccc1Cl | 0.25 | 54.3* | 69.6* | 0.3 | 0.5
CN(C)c1oc(-c2ccc(OCc3ccc(Cl)cc3)cc2)nc1C#N | 0.14 | -27.4 | 26.9 | 0.7 | 1.3
Cc1cc(C)nc(N(C#N)CC(=O)c2ccccc2)n1 | 0.18 | -115.2 | 14.0 | 0.9 | 2.2*
CCN(CC)S(=O)(=O)c1cccc(C(=O)NC(C(=O)Nc2nnc(C)s2)C(C)C)c1 (stereo unspecified) | -0.02 | 78.1* | 43.1 | 0.6 | 0.2
Cc1csc(NC(=O)CSc2nnc(C)s2)n1 | -0.53 | -6.4 | -8.9 | 1.1 | 1.1
CC(C(=O)N1CC2(C)CC1CC(C)(C)C2)N1C(=O)c2ccccc2C1=O (stereo unspecified) | 0.2 | -0.7 | 12.6 | 0.9 | 1
CC(C)Cn1cnc2c(c1=O)c1nc3ccccc3nc1n2Cc1ccc2c(c1)OCO2 | nt | 50.5* | -1.7 | 1 | 0.5
CCOc1ccc(NC(=O)c2ccncc2)cc1 | 1.57 | 72.7* | 73.0* | 0.3 | 0.3
COC(=O)C(CC(=O)c1ccc(Cl)cc1)c1ccc(C)cc1 (stereo unspecified) | -1.54 | nt | nt | nt | nt
CN1C(=O)C(C(=O)NC(C)(C)C)C2c3ccccc3OC13CCCCC23 (stereo unspecified) | 0.18 | 60.5* | 57.9* | 0.4 | 0.4
COc1cccc(CN2C(=O)c3cccc(N)c3C2=O)c1 | -1.01 | nt | nt | nt | nt
O=C(Nc1cccc(F)c1)C1CC(=O)N(c2ccc(Br)cc2)C1 (stereo unspecified) | 0.68 | 62.6* | 62.8* | 0.4 | 0.4
CCSc1nc2c(sc3ccccc32)c(=O)n1C(C)C | 0.13 | -23.3 | -12.4 | 1.1 | 1.2
COC(=O)C(C)Oc1ccc2c3c(c(=O)oc2c1)CCCCC3 (stereo unspecified) | 0.01 | 81.9* | 74.9* | 0.3 | 0.2
COc1ccc2[nH]c3c(N4CCC(O)(c5cccc(C(F)(F)F)c5)CC4)ncnc3c2c1 | -2.88 | 67.3* | 40.3 | 0.6 | 0.3
Cc1ccc(CNC(=O)C2(C)Oc3ccccc3NC2=O)cc1 (stereo unspecified) | -0.29 | 90.3* | 79.2* | 0.2 | 0.1
CCOC(=O)CSc1nc2c(c(-c3ccc(C)o3)c1C#N)CCCC2 | -0.68 | 47.1 | 69.7* | 0.3 | 0.5
N/C(=N\OC(=O)C1CCCCC1)c1ccccn1 | -0.42 | 20.5 | 17.8 | 0.8 | 0.8
COC(=O)c1sccc1-n1cccc1C(=O)C(=O)N1CCCC1 | -0.21 | -3.6 | 33.4 | 0.7 | 1
CCOC(=O)C1=C(CSc2nc(-c3ccncc3)ccc2C#N)OC(N)=C(C#N)C1c1ccc(OC)cc1 (stereo unspecified) | -0.02 | 94.0* | 91.2* | 0.1 | 0.1
CC(=O)c1cc(C#N)c(Oc2ccc(Cl)cc2Cl)nc1C | 1.43 | nt | nt | nt | nt
CCCSc1nc(N)c2c3c(sc2n1)CN(C)CC3 | -1.18 | 26.1 | 81.9* | 0.2 | 0.7
CC1CN(C(=O)C(C)N2C(=O)c3ccccc3C2=O)CC(C)O1 (stereo unspecified) | 0.08 | 22.0 | 33.9 | 0.7 | 0.8
COc1cccc(-c2ccc(C#N)c(OC(=O)c3ccc(Cl)cc3)n2)c1 | 0.34 | 27.3 | 10.9 | 0.9 | 0.7
Cc1ccc(C)n1-c1nc(=S)[nH][nH]1 | -0.09 | 87.7* | 76.1* | 0.2 | 0.1
COc1ccccc1N1CCN(C(=O)CSc2nc3ccccc3[nH]2)CC1 | 0.16 | 43.8 | 32.6 | 0.7 | 0.6
